Assay results as given in PubChem BioAssay (Tox21).
Records with an inconclusive call do not appear. The source made the active and inactive calls. Unless noted, calls come from the whole dose curve; as a rule, active = well fitted curve in the direction sought with a large enough effect in the repeat runs; inconclusive = weak or mixed curves; inactive = no such curve, though single readings can be large; an effect the other way counts as inactive or inconclusive.

Columns and labels:
[1] = qHTS assay to identify small molecule agonists of the vitamin D receptor (VDR) signaling pathway - cell viability counter screen (AID 743224); note: series mostly up to about 63 µM; % is set by controls: 0 for no effect and ±100 for the full control effect; nearly all actives have a fitted effect of over 50% in size
Method in brief: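 Compounds were pin-transferred onto VDR-bla cells plated 4 h earlier; following 16 h incubation at 37C, cell viability was quantified by CellTiter-Glo luminescence after 30 min at room temperature.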

[2] = qHTS assay to identify small molecule antagonists of the vitamin D receptor (VDR) signaling pathway - cell viability counter screen (AID 743225); note: % is set by controls: 0 for no effect and ±100 for the full control effect; nearly all actives have a fitted effect of over 50% in size
Method in brief: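 Parallel cytotoxicity test: VDR-UAS-bla HEK 293T, 3 nM (final) 1-alpha,25-dihydroxyvitamin D3 with test compound, 16 h, 37C. Endpoint is CellTiter-Glo luminescence in the same wells.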

[3] = qHTS assay to identify small molecule agonists of the NFkB signaling pathway (AID 1159509; active = well fitted curve in the direction sought with a large enough effect in the signal ratio in the repeat runs, not every such curve was filed as active; the % refers to the signal ratio; note: series mostly up to about 61 µM; % is set by controls: 0 for no effect and ±100 for the full control effect)
Method in brief: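 Readout: FRET fluorescence, 405 nm excitation, 460/530 nm emission; beta-lactamase expression disrupts FRET. Cells: ME-180 stably carrying NF-kB-driven bla reporter. Compound exposure 5 hr, 37 C, 5% CO2.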

[4] = qHTS assay to identify small molecule agonists of the NFkB signaling pathway - cell viability counter screen (AID 1159515; calls by dose curve; note: series mostly up to about 61 µM; % is set by controls: 0 for no effect and ±100 for the full control effect; nearly all actives have a fitted effect of over 55% in size)
Method in brief: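 Parallel cytotoxicity counter screen in ME-180 cells carrying an NFkB-response-element beta-lactamase reporter, 2,000 cells/well. Compound exposure lasted 5 hr at 37 C, 5% CO2. Cell viability was quantified by CellTiter-Glo luminescence.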

[5] = qHTS assay to identify small molecule agonists of the endoplasmic reticulum stress response signaling pathway (AID 1159516; active = well fitted activation curve with a large enough effect in the signal ratio in the repeat runs, not every such curve was filed as active; the % refers to the signal ratio; note: % is set by controls: 0 for no effect and ±100 for the full control effect)
Method in brief: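 Using a HeLa line with an ESRE-driven beta-lactamase gene, agonist activity was measured by FRET substrate fluorescence (460 and 530 nm emission) after cells were treated with compounds for 5 hr at 37 C and 5% CO2.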

[6] = qHTS assay to identify small molecule agonists of the endoplasmic reticulum stress response signaling pathway - cell viability counter screen (AID 1159517; calls by dose curve;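 note: HeLa cells carrying an ER stress response element beta-lactamase reporter; series mostly up to about 61 µM; % is set by controls: 0 for no effect and ±100 for the full control effect; nearly all actives have a fitted effect of over 50% in size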)
Method in brief: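 Steps: seed 1,500 ESRE-bla HeLa cells per well; incubate overnight at 37 C, 5% CO2; add compounds in DMSO for 5 hr; run FRET substrate 2 hr RT; add CellTiter-Glo, wait 30 min, read luminescence.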

[7] = qHTS assay to identify small molecule antagonists of the retinoid-related orphan receptor gamma (ROR-gamma) signaling pathway - cell viability counter screen (AID 1159520); note: % is set by controls: 0 for no effect and ±100 for the full control effect; nearly all actives have a fitted effect of over 50% in size
Method in brief: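 Tet-on ROR gamma CHO cells were given compounds for 2 hr, then doxycycline hyclate at 1 uM final, and incubated 16 hr at 37 C. Viability was measured as ATP content by CellTiter-Glo luminescence.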

[8] = molecular target: Nuclear receptor ROR-gamma (Homo sapiens) (UniProt P51449); test: qHTS assay to identify small molecule antagonists of the retinoid-related orphan receptor gamma (ROR-gamma) signaling pathway (AID 1159521)
Method in brief: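 Decreased RORE-driven luciferase luminescence indicates antagonism. Tet-on RORγ CHO cells received compound, then 1 uM final doxycycline 2 h later; signal read after 16 h incubation.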

[9] = qHTS assay to identify small molecule agonists of the AP-1 signaling pathway - cell viability counter screen (AID 1159525; calls by dose curve; note: nearly all actives have a fitted effect of over 55% in size)
Method in brief: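 Same-well cytotoxicity counter screen of the Tox21 10K library in ME-180 cells. The readout is ATP-dependent luminescence after 5 h compound treatment. Data are normalised to DMSO and tetra n-octyl ammonium bromide controls.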

[10] = qHTS assay to identify small molecule agonists of the AP-1 signaling pathway (AID 1159526; calls by dose curve; note: % is set by controls: 0 for no effect and ±100 for the full control effect)
[11] = molecular target: Retinoic acid receptor RXR-alpha (Homo sapiens) (UniProt P19793); test: qHTS assay to identify small molecule agonists of the RXR signaling pathway (AID 1159527; calls by dose curve; note: % is set by controls: 0 for no effect and ±100 for the full control effect; nearly all actives have a fitted effect of over 35% in size)
Chain of Retinoic acid receptor RXR-alpha (Homo sapiens) (P19793 whole entry, looked up): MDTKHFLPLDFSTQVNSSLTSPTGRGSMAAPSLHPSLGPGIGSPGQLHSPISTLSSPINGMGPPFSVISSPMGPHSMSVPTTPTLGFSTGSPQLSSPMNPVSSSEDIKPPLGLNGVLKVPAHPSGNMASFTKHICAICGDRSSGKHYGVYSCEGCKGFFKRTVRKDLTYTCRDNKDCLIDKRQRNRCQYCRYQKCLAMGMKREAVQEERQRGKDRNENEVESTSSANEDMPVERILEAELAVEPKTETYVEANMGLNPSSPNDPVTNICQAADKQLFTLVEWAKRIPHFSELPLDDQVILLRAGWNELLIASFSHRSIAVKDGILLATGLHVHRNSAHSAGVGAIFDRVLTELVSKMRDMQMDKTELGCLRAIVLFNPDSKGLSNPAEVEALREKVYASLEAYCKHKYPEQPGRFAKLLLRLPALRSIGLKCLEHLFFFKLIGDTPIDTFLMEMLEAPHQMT
Method in brief: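 16 hr incubation of compound-treated RXR-alpha-UAS-bla HEK 293T cells (2% charcoal-stripped FBS, 37 C) preceded a 2 hr room-temperature LiveBLAzer FRET substrate step and blue/green fluorescence measurement.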

[12] = qHTS assay to identify small molecule agonists of the RXR signaling pathway - cell viability counter screen (AID 1159529)
Method in brief: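 In this parallel viability measure, GeneBLAzer RXR-alpha HEK 293T cells (2% charcoal-stripped FBS) were given a 5 hr preincubation, treated with compounds 16 hr at 37 C, and read by CellTiter-Glo luminescence.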

[13] = qHTS assay to identify small molecule antagonists of the retinoid acid receptor (RAR) signaling pathway - cell viability counter screen (AID 1159551); note: % is set by controls: 0 for no effect and ±100 for the full control effect; nearly all actives have a fitted effect of over 35% in size
Method in brief: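 ATP-based viability, C3RL4 cells, 6 h at 37 C with 1 uM final retinol co-added after compound; luminescence read 30 min post CellTiter-Glo, RT.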

[14] = qHTS assay to identify small molecule antagonists of the retinoic acid receptor (RAR) signaling pathway (AID 1159552)
Method in brief: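 C3RL4 RARE-luc cells, overnight plating; retinol 1 uM final added right after compound; 6 hr 37 C; luciferase read at 30 min RT.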

[15] = qHTS assay to identify small molecule agonists of the retinoic acid receptor (RAR) signaling pathway (AID 1159553); note: % is set by controls: 0 for no effect and ±100 for the full control effect
Method in brief: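 Quantitative high-throughput format: the Tox21 10K library was tested on C3RL4 RARE-luciferase cells for 6 hr at 37 C and 5% CO2, with luminescence measured after a 30 min room-temperature reagent step.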

[16] = qHTS assay to identify small molecule antagonists of the estrogen related receptor (ERR) signaling pathway - cell viability counter screen (AID 1224818)
Method in brief: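 Quantitative high-throughput viability counter screen in ERR cells. Compounds (DMSO) incubated 17.5 h at 37 C; read-out was CellTiter-Fluor fluorescence.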

[17] = qHTS assay to identify small molecule antagonists of the estrogen related receptor signaling pathway with the pleiotropic PPARgamma coactivator (PGC) cell viability counter screen (AID 1224822)
Method in brief: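 Cytotoxicity in the PGC/ERR cell line is assessed with CellTiter-Fluor, read as fluorescence intensity 30 min after reagent addition, following 17.5 h compound treatment at 37 C.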

CN(C)CCCSc1ccccc1NC(=O)/C=C/c1ccccc1
inactive: Potency [1] | Potency [2] | outcome [3] | outcome [4] | outcome [5] | outcome [6] | outcome [7] | Potency [8] | Potency [9] | outcome [10] | Potency [11] | Potency [12] | outcome [13] | Potency [14] | Potency [15]

NCCCNCCSP(=O)(O)O
inactive: activity change, negative = cytotoxicity [1] 6.38% [at 13.2 µM] | viability change, negative = cytotoxic [2] 2.84% [at 6.95 µM] | activation [3] 0.134% [at 6.95 µM] | activity, negative = cytotoxic [4] 0.56% [at 6.95 µM] | activation [5] 0.0202% [at 6.95 µM] | activity change, negative = cytotoxicity [6] 10.1% [at 6.95 µM] | activity, negative = cytotoxicity [7] 4.74% [at 8.39 µM] | activity change, negative = inhibition [8] 18.8% [at 8.39 µM] | viability change, negative = cytotoxic [9] -1.42% [at 6.97 µM] | activation [10] -2.28% [at 6.97 µM] | activation [11] 10.3% [at 6.98 µM] | activity change, negative = cytotoxicity [12] 8.34% [at 6.97 µM] | activity change, negative = cytotoxicity [13] 1.85% [at 8.39 µM] | activation [15] -0.783% [at 8.36 µM] | outcome [16] | outcome [17]

O=C(CCCN1CCN(c2ccccn2)CC1)c1ccc(F)cc1
inactive: Potency [1] | Potency [2] | outcome [3] | outcome [4] | outcome [5] | outcome [6] | outcome [7] | Potency [8] | Potency [9] | outcome [10] | Potency [11] | Potency [12] | outcome [13] | Potency [14] | Potency [15]

CCCN(CCC)CCc1cccc2c1CC(=O)N2
inactive: Potency [1] | Potency [2] | outcome [3] | outcome [4] | outcome [5] | outcome [6] | outcome [7] | Potency [8] | Potency [9] | outcome [10] | Potency [11] | Potency [12] | outcome [13] | Potency [15] | outcome [16] | outcome [17]

C=CCOCC(CC)(CO)COCC=C
inactive: Potency [1] | Potency [2] | outcome [3] | outcome [4] | outcome [5] | outcome [6] | outcome [7] | Potency [8] | Potency [9] | outcome [10] | Potency [11] | Potency [12] | outcome [13] | Potency [14] | Potency [15]

O=C(O)CCCc1ccccc1
inactive: Potency [1] | Potency [2] | outcome [3] | outcome [4] | outcome [5] | outcome [6] | outcome [7] | Potency [8] | Potency [9] | outcome [10] | Potency [11] | Potency [12] | outcome [13] | Potency [14] | Potency [15]

Cc1ccc(C#N)cc1
inactive: Potency [1] | Potency [2] | outcome [3] | outcome [4] | outcome [5] | outcome [6] | outcome [7] | Potency [8] | Potency [9] | outcome [10] | Potency [11] | Potency [12] | outcome [13] | Potency [14] | Potency [15]

Cn1c(N)c(N=O)c(=O)n(C)c1=O
inactive: Potency [1] | Potency [2] | outcome [3] | outcome [4] | outcome [5] | outcome [6] | outcome [7] | Potency [8] | Potency [9] | outcome [10] | Potency [11] | Potency [12] | outcome [13] | Potency [14] | Potency [15]

O=C1OC(=O)C2CCCCC12 (configuration not stated)
inactive: Potency [2] | outcome [3] | outcome [4] | outcome [5] | outcome [6] | outcome [7] | Potency [8] | Potency [9] | outcome [10] | Potency [11] | Potency [12] | outcome [13] | Potency [14] | Potency [15]

CCOC(=O)C(=O)OCC
inactive: Potency [1] | Potency [2] | outcome [3] | outcome [4] | outcome [5] | outcome [6] | outcome [7] | Potency [8] | Potency [9] | outcome [10] | Potency [11] | Potency [12] | outcome [13] | Potency [14] | Potency [15]

Cc1nc2c([nH]1)c(=O)n(C)c(=O)n2Cc1ccco1
inactive: Potency [1] | Potency [2] | outcome [3] | outcome [4] | outcome [5] | outcome [6] | outcome [7] | Potency [8] | Potency [9] | outcome [10] | Potency [11] | Potency [12] | outcome [13] | Potency [15] | outcome [16] | outcome [17]

COC(=O)CC(C)=O
inactive: Potency [1] | Potency [2] | outcome [3] | outcome [4] | outcome [5] | outcome [6] | outcome [7] | Potency [8] | Potency [9] | outcome [10] | Potency [11] | Potency [12] | outcome [13] | Potency [14] | Potency [15]
